# Experimental data: PubChem BioAssay (EPA / NIEHS)
# Several values for one entry are separate records, joined by “and”; a condition that tells them apart may be missing. Equal entries are not always repeated. Inconclusive results are not listed. More than one record can exist for a structure, and the calls need not agree. Activity calls are given as the source filed them. How the source made its calls: active means hit-call score of the fitted dose curve at least 0.9, where 1 is the maximum; inconclusive means response in the unintended direction; inactive means score below 0.9.
# Assay: CCTE_Shafer_MEA_dev_AB: CCTE's Alamar Blue Assay for Cytotoxicity in the Neural Network Formation Assay, Shafer Lab (AID 2284083);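 further: twelve days of exposure from plating with re-dosing on DIV 5 and 9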
# Procedure: CCTE_Shafer_MEA_dev assay is conducted using Axion Biosystems 48 well microelectrode array (MEA) plates and Maestro recording system. Each well of the MEA plate contains a grid of 16 microelectrodes embedded in the culture surface. Electrically active cells, such as neurons, can be cultured over the electrodes, and electrical activity in these cells can be recorded extracellularly. The spontaneous firing of neurons is captured from each electrode on a microsecond timescale providing both temporally and spatially precise data. […] The CCTE_Shafer_MEA_dev assay uses primary cultures of rat cortical neurons. Recordings are made on days post-plating 5, 7, 9 and 12. As these cultures mature over time, neural networks develop functional activity and form cohesive networks in which electrical activity can be highly coordinated. CCTE_Shafer_MEA_dev_AB is 1 of 19 assay components of the CCTE_Shafer_MEA_dev assay. It measures the resazurin reduction using fluorescence.Data from the assay component CCTE_Shafer_MEA_dev_AB was analyzed into 1 assay endpoint. This assay endpoint, CCTE_Shafer_MEA_dev_AB, was analyzed in the positive analysis fitting direction relative to DMSO as the negative control and baseline of activity. Using a type of viability reporter, loss-of-signal activity can be used to understand cell viability.
# On the day prior to culture, each well was coated thoroughly with 150 uL of 0.05% polyethyleneimine (PEI, Sigma Cat P3143) in 50 mM HEPES (Sigma Cat H7523) at a pH of 8. The plate was incubated at 37C for one hour. PEI was rinsed out with 500 uL of sterile water three times. Plates were stored at 4C until the day of culture. This culture was plated at a seeding density of 1.5 x 10^5 cells/well on a 48-well MEA plate, prepared as described above. Cells were administered via a 25 uL media/laminin ([…]; Sigma Cat L2020-1MG) drop directly onto the microelectrode array, as adding the cells with the laminin results in better attachment than pre-coating with laminin. After 2 hours, an additional 475 uL of cortical media was added and the cells returned to the incubator. Exposure starts at day 0 of plating and is continued over twelve days of network development until the experiment is terminated. Cells are fed with fresh medium on DIV 5 and 9, following the recordings on those days. The entire volume of media in the well is exchanged and any vehicle or compound treatment is renewed. Complete details are found in OP-NHEERL/ISTD/SBB/TJS/2015-03-r0 (available on request, email shafer.tim@epa.gov). Measurement of the electrical activity is non-invasive, and recordings can be made from the same plate over multiple different days of the culture. In cortical neurons, this allows for the measurement of extracellular action potentials over the period during which networks form in the MEA plate.
SMILES,AC50,outcome
Clc1ccc(C(c2ccc(Cl)cc2)C(Cl)(Cl)Cl)cc1,3.88 µM (active) and 8.94 µM (active),–
C1=Cc2cccc3cccc1c23,–,inactive
Clc1ccc(C(c2ccc(Cl)cc2)C(Cl)Cl)cc1,5.14 µM (active),–
CCNS(=O)(=O)C(F)(F)C(F)(F)C(F)(F)C(F)(F)C(F)(F)C(F)(F)C(F)(F)C(F)(F)F,15 µM (active) and 7.67 µM (active),–
CN(C)[C@@H]1C(=O)C(C(N)=O)=C(O)[C@@]2(O)C(=O)C3=C(O)c4c(O)cccc4[C@@](C)(O)[C@H]3C[C@@H]12,–,inactive
COC(=O)Nc1nc2ccccc2[nH]1,7.64 µM (active),–
CC(C)COC(=O)c1ccccc1C(=O)OCC(C)C,24.8 µM (active),–
ClC1=C(Cl)[C@]2(Cl)[C@H]3[C@H]([C@@H]4C=C[C@H]3C4)[C@@]1(Cl)C2(Cl)Cl,7.93 µM (active),–
[O-][Cl+]O,–,inactive
ClC1=C(Cl)C2(Cl)C3C(Cl)C=CC3C1(Cl)C2(Cl)Cl (stereo not given),0.937 µM (active),–
[Cl-].[Cl-].[Hg+2],0.559 µM (active),–
CC(C)(C)C(O)(CCc1ccc(Cl)cc1)Cn1cncn1 (stereo not given),–,inactive
CNC(=O)Oc1cccc2c1OC(C)(C)C2,49.6 µM (active),inactive
COP(=S)(OC)SCN1C(=O)c2ccccc2C1=O,31.7 µM (active),inactive
CCC[CH2][Sn]([Cl])([CH2]CCC)[CH2]CCC,0.0814 µM (active),–
O=P(OCCCl)(OCCCl)OCCCl,–,inactive
CC(C)(O)c1cnn2c(-c3ccc(F)c(-c4c(F)cccc4C#N)c3)cnc2n1,–,inactive
CCCCOC(=O)c1ccccc1C(=O)OCc1ccccc1,–,inactive
